# Source: PubChem (National Center for Advancing Translational Sciences (NCATS))
# CHX counter: Cycloheximide Counterscreen for Small Molecule Inhibitors of Shiga Toxin; max response, %; cell reporter, cycloheximide protein synthesis inhibition counterscreen; AID 2314, 2010; actives 12% (n = 300,000); in the data active means max response mostly above about 13%, no sharp cut-off; inactive means mostly below about 14%; further: read at 38.3 µM for the half of the compounds with a filed dose
# Shiga toxin inh: A qHTS for Small Molecule Inhibitors of Shiga Toxin; inhibition, % at 38.7 µM; actives 9.2% (n = 290,000); AID 2315, 2010; Vero cells, Shiga toxin protein synthesis inhibition reporter; in the data active means inhibition mostly above about 28%, no sharp cut-off; inactive means mostly below about 43%
# Pf growth 48h: Primary qHTS for delayed death inhibitors of the malarial parasite plastid, 48 hour incubation. P. falciparum luciferase growth in erythrocytes, 48 h. Potency, µM (titrated, usually from 28.7 µM), hits mostly inhibitors. actives 5.9% (n = 310,000)
#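 Cell-based growth assay: transgenic P. falciparum expressing firefly luciferase, cultured in red cells within RPMI 1640 containing 0.5% w/v Albumax, 24 mM bicarbonate and gentamycin. A drop in luciferase activity indicates inhibition.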
# Pf growth 96h: Primary qHTS for delayed death inhibitors of the malarial parasite plastid, 96 hour incubation; actives 6.9% (n = 320,000); AID 504834, 2011; Potency, µM (highest dose often 28.7 µM), usual class: inhibitors; P. falciparum luciferase reporter growth, 96 h
#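 Parasite growth measured via integrated firefly luciferase reporter in P. falciparum. Infected erythrocytes at 2% hematocrit, 0.05% parasitemia final were treated 96 hours at 37 C under 5% CO2, and luminescence was read.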
# Numbers stand for hits; 0 = inactive; ? = inconclusive; - = not tested or not shown; + = active, no number. In the library only some 21% were active in any assay of this set; here they are far more common. Unless noted, the call rests on the fitted dose curve; in most records, active means well fitted inhibition curve with a large enough effect; inconclusive means small, poorly fitted or top-dose-only effect, or another doubt; inactive means no such curve, though single readings can be large or run the other way.
SMILES,CHX counter,Shiga toxin inh,Pf growth 48h,Pf growth 96h
CCCCCC(=O)Nc1nc2ccccc2[nH]1,32,62,0,0
O=C(c1ccco1)N1CCN(Cc2csc(-c3ccccc3Cl)n2)CC1,50.1,83.2,0,0
CCN(CC)CCCNC(=O)c1cn(-c2cccc(OC)c2)c(=O)c2ccccc12,0,0,0,0
Cc1ccc(OCC(=O)Nc2ccccc2C(N)=O)cc1,35,-,0,?
O=C(Nc1nc2c(s1)CCCC2)c1cccnc1,52,70,0,0
CN(CC(=O)Nc1ccc(F)cc1)C(=O)COC(=O)c1cc(S(=O)(=O)N(C)C)ccc1N1CCCC1,-,-,12µM,8.3µM
COc1cc2ccccc2cc1C(=O)Nc1ccc(C)cc1,26,0,?,0
CN(C)C(=O)COc1ccc2c(-c3ccccc3)cc(=O)oc2c1,0,0,0,0
Cc1ccc(-c2nn(-c3ccccc3)cc2CO)cc1,42,144,0,0
C/C(=N/NC(=O)CNC(=O)c1ccccn1)c1ccc([N+](=O)[O-])cc1,0,0,0,0
COc1ccccc1C(=O)NC1CC(C)(C)NC(C)(C)C1,0,0,0,?
CCOC(=O)c1cnc(-n2nc(C)cc2C)nc1NNc1nc(-c2ccccc2)cc(-c2ccccc2)n1,0,0,1.47µM,?
O=C(Nc1ccc(N2CCCCC2)cc1)c1ccccn1,0,0,0,0
O=C(Cn1ncc2c3ccccc3n(Cc3ccccc3)c2c1=O)N1CCC2(CC1)OCCO2,29,0,?,0
Cc1ccc(C)c(N(CC(=O)NC2CCCC2)C(=O)CCC(=O)Nc2cc(C)on2)c1,0,0,0,0
CC1(C)Cc2nc3oc4c(=O)n(CC(=O)Nc5ccccc5)cnc4c3cc2CO1,0,0,0,0
Cc1ccc2oc(=O)c3cc(C(=O)NCCCN4CC(C)CC(C)C4)sc3c2c1 (configuration not stated),0,0,2.1µM,0
CCCCCCCCCCCCCCCCCCOCC(O)CO (configuration not stated),-,-,0,?
O=C(N/N=C/c1cccc(OC(=O)c2ccccc2Cl)c1)c1cccnc1,25.3,49.1,0,0
CCCOc1ccc(C(=O)N2CCN(c3ccc(NC(=O)CC)cc3Cl)CC2)cc1,0,0,6.57µM,0
S=C=Nc1cccc(NC(=S)NCCCCNC(=S)Nc2cccc(N=C=S)c2)c1,0,0,-,-
CC(=O)c1ccc(Oc2cc(C)nc(N3CCOCC3)n2)cc1,13,0,0,0
CC(C)c1nnc(NC(=O)c2nc(S(=O)(=O)Cc3ccc(F)cc3)ncc2Cl)s1,59,98,0,0
COc1ccc(C2CC(c3ccccc3)=NN2c2ccc(S(N)(=O)=O)cc2)cc1 (configuration not stated),0,0,13µM,?
O=C(CSc1ccccn1)Nc1ccc2c(c1)CCC2,-,-,0,0
SMILES,CHX counter,Shiga toxin inh,Pf growth 48h,Pf growth 96h
N#C/C(=C\c1ccc2c(c1)OCCO2)C(=O)Nc1ccc(C(=O)O)cc1,78,113,0,0
CSc1ccc(Cl)c(C(=O)Nc2ccc(Cl)cn2)c1,0,0,0,7.4µM
CCN(CC)c1ccc(C(=O)OCc2c(C)noc2C)cc1,0,0,0,0
Cc1nn(Cc2c(F)c(F)c(F)c(F)c2F)c(C)c1NC(=O)c1cccc(COc2ccccc2Cl)c1,69,162,0,0
CC(C)c1ccc(/C=N/NC(=O)c2nnn(-c3nonc3N)c2CN(C)C2CCCCC2)cc1,0,0,0,0
Cc1cc(C)c(S(=O)(=O)NCC2CCC(C(=O)NCc3ccccn3)CC2)c(C)c1 (configuration not stated),0,0,?,0
COc1ccc(C2=NN(c3nc(-c4ccccc4)c(CC(=O)O)s3)C(c3ccco3)C2)cc1 (configuration not stated),18,48,0,?
COc1ccc(CCNC(=O)c2ccc(CN3CCC(Cc4ccccc4)CC3)cc2)cc1,0,0,?,?
CC(C)(C)n1cnc2cc(NC(=O)c3cccs3)ccc21,34,104,0,0
Cc1ccc(C(=O)Nc2cccc(C(=O)N3CCOCC3)c2)cc1Cl,16.5,0,0,0
CS(=O)(=O)N(CC(=O)N1CCc2ccccc2C1)Cc1ccccc1,0,0,-,0
COc1ccc(C2C3=C(CCCC3=O)Nc3ccc4ncccc4c32)cc1OC (configuration not stated),35,0,0,0.29µM
CC(=O)Oc1c(-c2ccc(Br)o2)oc2ccccc2c1=O,13,0,?,0
Cc1ccccc1OCCC(=O)OCC(=O)NCCc1ccccc1,-,-,0,0
COc1ccc(C2=NO[C@@H]3[C@@H]4C[C@@H]([C@H]5C(=O)N(c6ccc7c(c6)OCO7)C(=O)[C@@H]45)[C@H]23)cc1OC,0,0,0,?
COCCC(=O)N1CCC(C(=O)Nc2ccc(Oc3ccccc3)nc2)CC1,63,66,0,0
O=C(O)CCc1ccc(-c2ccccc2)n1-c1ccc(C(=O)O)cc1,0,0,0,0
COc1ccccc1NC(=O)C(CCS(C)(=O)=O)N1C(=O)c2ccccc2C1=O (configuration not stated),0,0,0,?
CC1(C)S[C@@H]2[C@H](NC(=O)[C@@H](N)c3ccccc3)C(=O)N2[C@H]1C(=O)O[C@H]1OC(=O)c2ccccc21,-,-,0,?
Cc1ccc(-n2c(SCn3nnc4ccccc4c3=O)nnc2-c2cccnc2)c(C)c1,0,0,10.4µM,?
CC/C(=N/NC(=O)c1ccccc1)c1ccc(OCCN2CCOCC2)cc1,70,80,0,0
COc1cc(Cl)c(C)cc1NC(=O)CSc1sc2c(O)cc(=O)[nH]c2c1C#N,0,0,0,0
CC1(C)C(=O)NCCN1C(=O)CC1C(=O)NCCN1Cc1cccc(C(F)(F)F)c1 (configuration not stated),0,0,0,0
CCN(CC)c1ccc(S(=O)(=O)N2CCOCC2)cc1NC(=O)COC(=O)c1cccnc1SC,-,-,?,0
CCCNC(=O)CS(=O)(=O)c1ccccc1,10,0,0,0
SMILES,CHX counter,Shiga toxin inh,Pf growth 48h,Pf growth 96h
O=C(Cn1nnc2ccccc2c1=O)N[C@@H](Cc1ccccc1)C(=O)O,0,0,0,0
O=C(OCN1C(=O)c2ccccc2C1=O)c1ccccc1,0,0,0,0
Cc1nn(CC(=O)NCCCc2ccccc2)c(C)c1[N+](=O)[O-],0,0,0,0
Cc1ccccc1-c1nnc(SCC(=O)Nc2cccc(C)c2C)o1,0,0,0,-
Cc1cc(C(=O)NC2CCCc3c2cnn3-c2cccc(C)c2C)no1 (configuration not stated),27,46,0,?
Cc1ccnc(N/N=C/c2ccccc2)n1,28.3,57.5,0,0
Cc1ccc(S(=O)(=O)Nc2ncnc3sc(C)c(C)c23)cc1,-,-,0,0
CC1(C)CC(=O)c2sc(NC(=O)c3cccs3)nc2C1,16,0,0,0
COc1ccccc1NC(=O)CCCN1C(=O)C2CC=CCC2C1=O (configuration not stated),0,0,0,6.6µM
